# Of roughly 7,900 targets only a part is listed; those with a hit were picked by preference. About 0.6% of all pairs of compound and target were hits. A number with no mark means an inactive call.
# How the values were obtained:
# Test in all cases: log2 fold change, soluble protein after heating vs DMSO (PISA); higher = thermal stabilisation; K562 cells, 10 uM, 30 min; active = over 0.2 and 3.5 SD of the protein, either way, in both replicates (recomputed)
# [1] = compound: CN1CCN(CCOc2cc(OC3CCOCC3)c3c(Nc4c(Cl)ccc5c4OCO5)ncnc3c2)CC1 [saracatinib]
# Method in brief: (§1)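 K562 cells (2×10^6 cells/mL) were treated with 10 μM compound for 30 min, and aliquots were heated for 3 min over 48°C-58°C. Pooled aliquots were extracted in PBS with 0.5% NP-40 at 4°C, and the supernatant after 21,000xg for 90 min was measured by TMTpro 16plex LC-MS/MS with channel sums equalised. Reported thermal stability, relative to control samples and from duplicates, is a log2 fold change.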
# [2] = compound: CN1CCN(c2nc(C3=C(c4c[nH]c5ccccc45)C(=O)NC3=O)c3ccccc3n2)CC1 [sotrastaurin]
# Method in brief: as §1
# [3] = compound: CN1CC[C@H](c2c(O)cc(O)c3c(=O)cc(-c4ccccc4Cl)oc23)[C@H](O)C1 [alvocidib]
# Method in brief: as §1
# [4] = compound: CN1CCc2c(c3ccccc3n2Cc2ccc(C(=O)NO)cc2)C1 [Tubastatin A]
# Method in brief: as §1
# [5] = compound: CNC(=O)C1=CC=CC=C1NC2=NC(=NC=C2Cl)NC3=C(C=C(C=C3)N4CCOCC4)OC
# Method in brief: as §1
# [6] = compound: CNC(=O)c1ccc(Nc2ncc(C(F)(F)F)c(NCc3nccnc3N(C)S(C)(=O)=O)n2)cc1 [defactinib]
# Method in brief: as §1
# [7] = compound: CNCc1ccc(-c2[nH]c3cc(F)cc4c3c2CCNC4=O)cc1 [rucaparib]
# Method in brief: as §1
# [8] = compound: CNc1nc(-c2ccc3c(N)n[nH]c3c2)cc(N2C[C@@H](C(=O)NC3CCCCC3)CC[C@H]2C)n1
# Method in brief: as §1
# [9] = compound: COC(=O)N[C@@H](C)CNc1nccc(-c2cn(C(C)C)nc2-c2cc(Cl)cc(NS(C)(=O)=O)c2F)n1 [encorafenib]
# Method in brief: as §1
# [10] = compound: COC(=O)[C@H](CCSC)NC(=O)C1=C(C=C(C=C1)NC[C@H](CS)N)C2=CC=CC=C2
# Method in brief: as §1
# [11] = compound: COC1=CC=C(C=C1)CN2C=CC3=C2C=C(C=C3)C(=O)NO
# Method in brief: as §1
# [12] = compound: CON(C)C(=O)N1N=C(c2cc(F)ccc2F)S[C@@]1(CCCN)c1ccccc1 [filanesib]
# Method in brief: as §1
# [13] = compound: CO[C@H]1C[C@@H]2CC[C@@H](C)[C@@](O)(O2)C(=O)C(=O)N2CCCC[C@H]2C(=O)O[C@H]([C@H](C)C[C@@H]2CC[C@H](n3cnnn3)[C@H](OC)C2)CC(=O)[C@H](C)/C=C(\C)[C@@H](O)[C@@H](OC)C(=O)[C@H](C)C[C@H](C)/C=C/C=C/C=C/1C [zotarolimus]
# Method in brief: as §1
# [14] = compound: COc1cc(C(=O)O)ccc1NC(=O)[C@@H]1N[C@@H](CC(C)(C)C)[C@](C#N)(c2ccc(Cl)cc2F)[C@H]1c1cccc(Cl)c1F [idasanutlin]
# Method in brief: as §1
# [15] = compound: COc1cc(Nc2ncc3c(n2)-c2ccc(Cl)cc2C(c2c(F)cccc2OC)=NC3)ccc1C(=O)O [alisertib]
# Method in brief: as §1
# [16] = compound: COc1cc2nc(-c3cc(F)ccc3O)nc(N[C@@H]3CNC[C@H]3C(C)(C)O)c2cc1OC
# Method in brief: as §1
# [17] = compound: COc1cc2ncnc(Nc3ccc(F)c(Cl)c3)c2cc1OCCCN1CCOCC1 [gefitinib]
# Method in brief: as §1
# [18] = compound: COc1cccc2cc(-c3nc([C@H]4CC[C@H](C(=O)O)CC4)n4ncnc(N)c34)[nH]c12
# Method in brief: as §1
# [19] = compound: CS(=O)(=O)CCNCc1ccc(-c2ccc3ncnc(Nc4ccc(OCc5cccc(F)c5)c(Cl)c4)c3c2)o1 [lapatinib]
# Method in brief: as §1
# [20] = compound: CS(=O)(=O)N1CCN(Cc2cc3nc(-c4cccc5[nH]ncc45)nc(N4CCOCC4)c3s2)CC1 [pictilisib]
# Method in brief: as §1
# Sequence of UniProt Q7L1V2 (Q7L1V2 whole entry, looked up): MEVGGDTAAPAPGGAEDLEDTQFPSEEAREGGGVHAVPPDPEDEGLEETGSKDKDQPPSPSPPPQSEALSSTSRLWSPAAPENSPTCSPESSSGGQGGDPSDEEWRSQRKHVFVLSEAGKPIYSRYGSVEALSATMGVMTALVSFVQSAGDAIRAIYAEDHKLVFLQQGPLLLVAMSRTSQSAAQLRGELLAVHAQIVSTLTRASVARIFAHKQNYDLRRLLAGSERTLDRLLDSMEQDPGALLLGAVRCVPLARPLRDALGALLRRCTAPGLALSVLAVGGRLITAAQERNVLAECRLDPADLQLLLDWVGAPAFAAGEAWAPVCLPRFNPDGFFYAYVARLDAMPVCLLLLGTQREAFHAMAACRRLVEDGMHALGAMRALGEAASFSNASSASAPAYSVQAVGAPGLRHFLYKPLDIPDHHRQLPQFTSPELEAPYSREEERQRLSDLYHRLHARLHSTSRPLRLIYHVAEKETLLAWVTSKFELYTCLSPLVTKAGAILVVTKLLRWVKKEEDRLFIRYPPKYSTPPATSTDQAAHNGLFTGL
# Sequence of UniProt P35749 (P35749 whole entry, looked up): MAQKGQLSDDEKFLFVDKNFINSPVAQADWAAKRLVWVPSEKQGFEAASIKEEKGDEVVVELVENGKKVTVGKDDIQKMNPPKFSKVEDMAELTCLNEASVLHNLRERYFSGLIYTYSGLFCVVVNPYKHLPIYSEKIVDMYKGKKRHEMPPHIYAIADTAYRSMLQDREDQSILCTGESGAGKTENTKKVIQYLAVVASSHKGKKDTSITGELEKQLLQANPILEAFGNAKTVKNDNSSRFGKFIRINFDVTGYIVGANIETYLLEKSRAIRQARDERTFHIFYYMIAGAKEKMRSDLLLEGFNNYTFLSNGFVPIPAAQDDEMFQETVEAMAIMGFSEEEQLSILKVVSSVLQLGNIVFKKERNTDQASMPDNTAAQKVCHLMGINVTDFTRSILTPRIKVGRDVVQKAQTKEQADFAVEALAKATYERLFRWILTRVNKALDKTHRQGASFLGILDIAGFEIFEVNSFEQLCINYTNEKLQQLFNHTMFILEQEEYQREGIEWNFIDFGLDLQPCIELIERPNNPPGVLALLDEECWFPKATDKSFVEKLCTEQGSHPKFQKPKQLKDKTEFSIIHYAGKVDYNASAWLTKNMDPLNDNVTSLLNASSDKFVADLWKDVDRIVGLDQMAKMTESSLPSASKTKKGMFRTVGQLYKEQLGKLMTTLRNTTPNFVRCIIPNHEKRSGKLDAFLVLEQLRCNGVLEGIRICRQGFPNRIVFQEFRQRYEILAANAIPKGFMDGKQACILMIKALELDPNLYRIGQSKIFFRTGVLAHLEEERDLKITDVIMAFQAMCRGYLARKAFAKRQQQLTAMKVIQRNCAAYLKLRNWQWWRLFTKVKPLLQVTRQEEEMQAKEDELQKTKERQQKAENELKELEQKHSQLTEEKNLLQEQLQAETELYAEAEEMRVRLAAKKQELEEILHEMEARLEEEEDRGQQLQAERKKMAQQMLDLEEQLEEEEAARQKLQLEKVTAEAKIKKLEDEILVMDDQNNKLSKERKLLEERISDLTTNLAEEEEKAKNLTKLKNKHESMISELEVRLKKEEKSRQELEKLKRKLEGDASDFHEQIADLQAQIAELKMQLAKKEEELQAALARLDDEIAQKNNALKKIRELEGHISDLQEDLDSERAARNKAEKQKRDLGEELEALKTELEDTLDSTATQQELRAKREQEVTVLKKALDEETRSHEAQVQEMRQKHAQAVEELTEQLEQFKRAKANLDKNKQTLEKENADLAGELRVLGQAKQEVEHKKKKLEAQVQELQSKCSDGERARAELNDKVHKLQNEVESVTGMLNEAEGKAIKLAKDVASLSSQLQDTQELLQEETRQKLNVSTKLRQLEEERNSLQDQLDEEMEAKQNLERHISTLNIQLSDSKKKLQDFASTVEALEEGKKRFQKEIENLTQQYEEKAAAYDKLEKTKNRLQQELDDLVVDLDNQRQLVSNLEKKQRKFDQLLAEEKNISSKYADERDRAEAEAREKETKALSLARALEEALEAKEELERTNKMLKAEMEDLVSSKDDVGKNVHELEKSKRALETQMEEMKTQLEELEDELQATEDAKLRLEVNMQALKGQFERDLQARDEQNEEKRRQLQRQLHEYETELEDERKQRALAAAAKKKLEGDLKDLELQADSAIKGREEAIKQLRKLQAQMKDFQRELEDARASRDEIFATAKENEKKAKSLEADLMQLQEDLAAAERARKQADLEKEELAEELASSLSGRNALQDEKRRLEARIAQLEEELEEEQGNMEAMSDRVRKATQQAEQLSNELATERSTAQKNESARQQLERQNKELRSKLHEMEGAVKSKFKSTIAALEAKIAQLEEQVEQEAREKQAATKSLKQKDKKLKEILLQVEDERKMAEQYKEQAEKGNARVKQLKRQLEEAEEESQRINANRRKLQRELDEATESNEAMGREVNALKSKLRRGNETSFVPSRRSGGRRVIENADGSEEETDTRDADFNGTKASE
# Sequence of UniProt Q96T76 (Q96T76 whole entry, looked up): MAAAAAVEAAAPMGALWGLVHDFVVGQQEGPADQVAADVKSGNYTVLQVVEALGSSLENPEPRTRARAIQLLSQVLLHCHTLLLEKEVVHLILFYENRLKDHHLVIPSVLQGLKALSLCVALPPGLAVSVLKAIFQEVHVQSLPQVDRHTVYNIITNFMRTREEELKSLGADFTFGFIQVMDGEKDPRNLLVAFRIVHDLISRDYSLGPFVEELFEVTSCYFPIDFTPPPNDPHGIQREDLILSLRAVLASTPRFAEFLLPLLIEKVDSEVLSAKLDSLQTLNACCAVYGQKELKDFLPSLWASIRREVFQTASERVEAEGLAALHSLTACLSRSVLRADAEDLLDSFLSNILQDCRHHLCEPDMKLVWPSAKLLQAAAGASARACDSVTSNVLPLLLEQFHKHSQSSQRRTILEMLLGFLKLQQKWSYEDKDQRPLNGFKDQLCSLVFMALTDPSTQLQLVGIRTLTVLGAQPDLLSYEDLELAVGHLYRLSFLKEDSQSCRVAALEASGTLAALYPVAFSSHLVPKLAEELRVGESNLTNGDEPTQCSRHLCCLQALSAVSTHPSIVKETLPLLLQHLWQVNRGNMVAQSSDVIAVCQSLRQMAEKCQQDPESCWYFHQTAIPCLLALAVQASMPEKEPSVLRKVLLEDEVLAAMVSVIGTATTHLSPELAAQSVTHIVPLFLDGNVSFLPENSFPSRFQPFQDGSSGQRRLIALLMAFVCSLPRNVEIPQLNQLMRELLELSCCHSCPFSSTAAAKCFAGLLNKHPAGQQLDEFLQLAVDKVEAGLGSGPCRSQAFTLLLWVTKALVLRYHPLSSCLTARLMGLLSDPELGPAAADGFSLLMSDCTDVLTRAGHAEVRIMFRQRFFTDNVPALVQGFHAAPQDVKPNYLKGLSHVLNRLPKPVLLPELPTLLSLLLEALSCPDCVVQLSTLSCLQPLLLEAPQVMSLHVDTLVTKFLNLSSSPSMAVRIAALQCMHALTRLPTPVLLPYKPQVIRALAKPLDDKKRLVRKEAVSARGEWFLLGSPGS
# Sequence of UniProt Q9UBD5 (Q9UBD5 whole entry, looked up): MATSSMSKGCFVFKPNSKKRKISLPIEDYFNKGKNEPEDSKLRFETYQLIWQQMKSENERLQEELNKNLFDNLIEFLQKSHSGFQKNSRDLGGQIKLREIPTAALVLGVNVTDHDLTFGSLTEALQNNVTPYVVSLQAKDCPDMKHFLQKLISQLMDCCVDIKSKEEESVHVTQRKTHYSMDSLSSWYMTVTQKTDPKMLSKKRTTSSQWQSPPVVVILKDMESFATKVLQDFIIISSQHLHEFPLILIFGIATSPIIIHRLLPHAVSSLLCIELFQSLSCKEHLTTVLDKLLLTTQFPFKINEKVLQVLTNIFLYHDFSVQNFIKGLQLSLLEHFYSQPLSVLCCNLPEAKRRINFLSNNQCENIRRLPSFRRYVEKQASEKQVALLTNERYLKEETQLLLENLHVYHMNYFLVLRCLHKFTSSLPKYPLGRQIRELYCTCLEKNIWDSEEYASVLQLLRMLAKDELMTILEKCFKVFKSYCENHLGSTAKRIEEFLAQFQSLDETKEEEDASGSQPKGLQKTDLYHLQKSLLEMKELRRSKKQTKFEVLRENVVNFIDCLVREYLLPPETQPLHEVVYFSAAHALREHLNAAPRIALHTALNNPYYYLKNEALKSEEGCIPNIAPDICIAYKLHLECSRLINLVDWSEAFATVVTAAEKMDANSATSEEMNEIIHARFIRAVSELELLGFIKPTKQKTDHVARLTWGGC
# Sequence of UniProt Q9NRP0 (Q9NRP0 whole entry, looked up): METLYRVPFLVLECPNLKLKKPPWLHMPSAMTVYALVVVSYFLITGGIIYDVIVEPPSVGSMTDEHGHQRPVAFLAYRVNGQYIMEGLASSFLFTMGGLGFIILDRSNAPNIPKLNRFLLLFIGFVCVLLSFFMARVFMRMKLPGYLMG
# Sequence of UniProt Q15102 (Q15102 whole entry, looked up): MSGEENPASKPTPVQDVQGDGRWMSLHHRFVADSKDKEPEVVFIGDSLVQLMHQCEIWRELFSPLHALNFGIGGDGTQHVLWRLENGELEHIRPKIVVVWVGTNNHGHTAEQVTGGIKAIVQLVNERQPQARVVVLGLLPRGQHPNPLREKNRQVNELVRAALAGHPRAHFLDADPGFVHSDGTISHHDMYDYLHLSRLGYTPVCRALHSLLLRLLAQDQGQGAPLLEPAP
# Sequence of UniProt Q9HBL8 (Q9HBL8 whole entry, looked up): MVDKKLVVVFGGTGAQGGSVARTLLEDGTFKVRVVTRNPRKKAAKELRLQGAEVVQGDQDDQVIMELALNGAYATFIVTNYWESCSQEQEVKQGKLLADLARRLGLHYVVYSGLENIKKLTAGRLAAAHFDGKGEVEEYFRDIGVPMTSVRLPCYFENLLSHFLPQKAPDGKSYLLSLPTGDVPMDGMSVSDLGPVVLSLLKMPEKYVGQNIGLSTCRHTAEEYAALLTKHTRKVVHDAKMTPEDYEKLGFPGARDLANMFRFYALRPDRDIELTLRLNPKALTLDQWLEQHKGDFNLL
Target,log2 fold change [1],log2 fold change [2],log2 fold change [3],log2 fold change [4],log2 fold change [5],log2 fold change [6],log2 fold change [7],log2 fold change [8],log2 fold change [9],log2 fold change [10],log2 fold change [11],log2 fold change [12],log2 fold change [13],log2 fold change [14],log2 fold change [15],log2 fold change [16],log2 fold change [17],log2 fold change [18],log2 fold change [19],log2 fold change [20]
MYH11 isoform 2 (UniProt P35749),0.069,-0.024,-0.024,-0.025,0.03,-0.039,-0.034,0.009,0.001,-0.022,0.027,-0.002,0.022,-0.045,0.033,0.067,0.025,-0.033,0.018,-0.035
NNT (UniProt Q13423),0.005,0,-0.024,-0.01,0.017,-0.009,-0.053,-0.036,-0.001,-0.014,-0.008,-0.08,0.015,-0.076,-0.041,0.037,0.016,0.031,-0.031,-0.01
PAFAH1B3 (UniProt Q15102),-0.109,-0.034,-0.082,0.026,0.001,0.021,0.049,0.002,-0.006,-0.071,-0.01,-0.024,0.037,-0.033,-0.044,0.03,0.043,0.057,-0.054,0.079
MSH6 (UniProt P52701),-0.142,-0.278,-0.255,0.127,-0.049,-0.379,-0.014,0.102,0.141,-0.098,0.09,-0.154,0.088,-0.003,0.75,-0.017,0.068,-0.04,0.008,-0.026
OSTC (UniProt Q9NRP0),0.111,-0.05,-0.048,-0.174,0.03,-0.053,-0.036,-0.004,0.047,-0.046,-0.05,-0.171,-0.105,-0.041,-0.101,-0.184,0.018,0.026,-0.041,0.162
NUP98 (UniProt P52948),-0.019,-0.072,-0.063,0.041,0.018,-0.12,0.063,-0.037,0.039,-0.053,-0.003,0.045,0.009,0.061,0.007,0.047,0.026,-0.057,0.02,0.027
NMRAL1 (UniProt Q9HBL8),0.115,0.028,0.001,0.14,0.061,0.122,0.84 (active),0.018,-0.14,-0.154,0.678,-0.084,0.135,-0.268,-0.099,0.184,0.257,0.003,-0.003,0.83
MRPS12 (UniProt O15235),-0.19,-0.068,-0.001,-0.02,-0.017,0.119,0.299,0.233,0.105,0.048,0.018,0.074,0.039,-0.162,-0.03,-0.088,-0.078,-0.062,0.082,-0.177
MMS19 isoform 8 (UniProt Q96T76),-0.013,-0.156,-0.115,-0.071,0.003,-0.127,0.052,-0.003,0.099,-0.008,-0.094,-0.036,0.037,-0.014,-0.019,0.06,0.026,0.019,-0.021,-0.008
MRPS9 (UniProt P82933),-0.064,-0.072,0.043,0.04,0.013,0.056,0.087,0.136,0.05,-0.081,0.009,0.007,0.065,-0.16,0.076,-0.021,0.084,0.016,0.096,-0.049
MITD1 (UniProt Q8WV92),-0.031,-0.002,-0.005,0.161,-0.146,0.133,0.097,-0.112,-0.018,-0.043,0.059,0.004,-0.068,-0.058,0.018,-0.013,-0.018,0.063,0.004,-0.121
MON1B (UniProt Q7L1V2),0.005,-0.028,-0.057,0.048,-0.011,0.016,-0.015,-0.036,0.037,-0.013,-0.012,0.029,-0.008,-0.056,-0.136,0.065,-0.012,0.037,0.055,0.029
MON2 isoform 5 (UniProt Q7Z3U7),-0.089,-0.001,-0.056,-0.005,0.02,-0.011,0.01,0.044,0.026,-0.025,-0.003,-0.017,0.101,-0.147,0.046,0.091,0.039,-0.004,0.036,0.048
ORC3 isoform 2 (UniProt Q9UBD5),0.001,0.011,-0.299,0.006,-0.078,-0.288,0,0.014,0.288,0.06,0.071,0.043,0.064,0.265,-0.058,-0.002,0.006,-0.068,0.031,0.027
OXA1L (UniProt Q15070),0.018,0.003,-0.01,-0.036,0.004,0.005,-0.029,-0.054,-0.027,0.031,-0.023,-0.123,0.009,-0.029,0.003,-0.186,-0.004,0.053,0.013,0.058
MRPS24 (UniProt Q96EL2),-0.153,-0.124,-0.202,0.024,0.067,0.041,0.153,0.137,0.08,-0.108,-0.153,0.047,0.088,-0.134,-0.104,0.096,-0.056,-0.014,0.047,-0.174
